Source: PubChem
M4 antag = human M4 muscarinic receptor antagonists, primary screen, CHO cells, Fluo-8 calcium fluorescence | CHO-hM4 cells, ACh EC80 | inhibition, % at 3 µM | 360,000 compounds, 0.73% hits | AID 624125, 2012;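 active = inhibition above its plate's cutoff, the mean inhibition of sample wells plus 3 SD, cut at about 27% in these data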;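 note: 0% = acetylcholine EC80 with DMSO and 100% = DMSO without agonist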
M4 PAM = human M4 muscarinic receptor positive allosteric modulators, primary screen, CHO-K1 cells, Fluo-8 calcium fluorescence | 360,000 compounds, 0.4% hits | CHO-K1 hM4/Gqi5, ACh EC20; 0% = ACh EC20, 100% = maximal ACh | activation, % at 3 µM | Muscarinic acetylcholine receptor M4 (Homo sapiens), P08173;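 active = activation above its plate's cutoff, the mean activation of sample wells plus 3 SD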
CHRM1 antagonist = human M1 muscarinic receptor antagonists, primary screen, CHO-K1 cells, Fluo-8 calcium fluorescence, 1536-well. CHO-K1 hM1, ACh EC80 antagonist. inhibition, % at 3 µM. 360,000 compounds, 1.3% hits;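 active = percent inhibition above its own plate's cutoff, namely the mean of that plate's compound wells plus 3 SD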;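 note: peak over basal fluorescence ratio during 140 s after agonist addition; 0% = ACh EC80 plus DMSO and 100% = DMSO alone without agonist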
Target sequence (P11229 whole entry, looked up): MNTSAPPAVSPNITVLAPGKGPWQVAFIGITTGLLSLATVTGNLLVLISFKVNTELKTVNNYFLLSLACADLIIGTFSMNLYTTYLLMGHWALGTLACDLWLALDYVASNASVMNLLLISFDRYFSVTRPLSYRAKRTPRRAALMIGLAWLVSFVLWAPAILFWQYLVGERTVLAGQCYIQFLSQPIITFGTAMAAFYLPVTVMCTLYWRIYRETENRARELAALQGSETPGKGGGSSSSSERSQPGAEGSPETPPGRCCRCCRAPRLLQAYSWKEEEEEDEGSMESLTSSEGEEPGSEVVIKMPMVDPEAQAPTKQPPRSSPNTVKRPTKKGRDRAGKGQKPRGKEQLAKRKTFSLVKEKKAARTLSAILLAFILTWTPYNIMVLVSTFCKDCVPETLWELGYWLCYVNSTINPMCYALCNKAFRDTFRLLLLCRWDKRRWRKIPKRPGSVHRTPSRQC
CHRM1 PAM = human M1 muscarinic receptor positive allosteric modulators, primary screen, CHO-K1 cells, Fluo-8 calcium fluorescence, 1536-well; activation, % at 3 µM; 360,000 compounds, 0.088% hits; CHO-K1 hM1, ACh EC20; 0% = ACh EC20, 100% = maximal ACh; Muscarinic acetylcholine receptor M1 (Homo sapiens), P11229; in the data active = activation above about 19%, passing the limit was not always enough
CHRM1 agonist = human M1 muscarinic receptor agonists, primary screen, Fluo-8 calcium fluorescence, CHO-K1 cells, HTS; CHO-K1 hM1, agonist mode; 0% DMSO, 100% acetylcholine EC100; activation, % at 3 µM; AID 588814, 2011; Muscarinic acetylcholine receptor M1 (Homo sapiens), P11229; 360,000 compounds, 0.33% hits;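 active = activation above the run's mean compound activation plus 3 SD, cut at about 16% in these data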;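 note: peak over basal fluorescence ratio within a 140 s kinetic read after compound addition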
CHRM4 agonist = human M4 muscarinic receptor agonists, primary screen, CHO-K1 cells, Fluo-8 calcium fluorescence. Muscarinic acetylcholine receptor M4 (Homo sapiens), P08173. CHO-K1 hM4/Gqi5; vehicle 0%, full acetylcholine response 100%. activation, % at 3 µM. 360,000 compounds, 0.14% hits;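 active = activation above the run mean over all test wells plus 3 SD, cut at about 32% in these data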;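 note: peak over basal fluorescence ratio per well then scaled between controls; 0% = DMSO wells and 100% = acetylcholine at EC100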
Numbers without * were called inactive. Sampled rows, rich in hits. Any-hit rate of the full collection: about 2.2%.

CCOC(=O)c1cnc2ccc(OCC)cc2c1N1CCN(C)CC1 was read as M4 antag -3, M4 PAM 19, CHRM1 antagonist -1, CHRM1 PAM 2, CHRM1 agonist -3 and CHRM4 agonist 1.
Cc1ccn(CC(=O)NC2CCCN(Cc3ccc(CC(C)C)cc3)C2)n1 (stereo not given) was read as M4 antag 3, M4 PAM -7, CHRM1 antagonist 7, CHRM1 PAM -4, CHRM1 agonist -5 and CHRM4 agonist 3.
`COc1ccccc1CNCC(=O)Nc1ccc(C(F)(F)F)cc1` gave M4 antag 6, M4 PAM 0, CHRM1 antagonist -19, CHRM1 PAM 8, CHRM1 agonist -3 and CHRM4 agonist 3.
For Cc1ccc(OCCn2c(C3CC(=O)N(Cc4ccccc4)C3)nc3ccccc32)cc1 (stereo not given) the results were M4 antag -1, M4 PAM -3, CHRM1 antagonist -6, CHRM1 PAM 4, CHRM1 agonist 0 and CHRM4 agonist 12.
`COc1ccc(C(CNC(=O)Cc2ccccc2Cl)N2CCCCC2)cc1` (stereo not given) gave M4 antag 2, M4 PAM 0, CHRM1 antagonist 38*, CHRM1 PAM -28, CHRM1 agonist -10 and CHRM4 agonist 2.
Screening COc1cccc(C(=O)N[C@@H](CCSC)c2nc3ccccc3[nH]2)c1 returned M4 antag -4, M4 PAM 3, CHRM1 antagonist -17, CHRM1 PAM 6, CHRM1 agonist -6 and CHRM4 agonist 5.
`CCc1nnc(NC(=O)CN2C(=O)NC3(CCCC3)C2=O)s1` gave M4 antag 8, M4 PAM -2, CHRM1 antagonist 6, CHRM1 PAM -3, CHRM1 agonist -6 and CHRM4 agonist 0.
For CC(=O)c1c(C)[nH]c(C(=O)Nc2cccc(C(F)(F)F)c2)c1C the results were M4 antag 10, M4 PAM -14, CHRM1 antagonist 25*, CHRM1 PAM -16, CHRM1 agonist 3 and CHRM4 agonist 20.
Cc1ccc(NS(=O)(=O)c2ccc(C(=O)OCC(=O)Nc3cc(C)on3)cc2)cc1 was read as M4 antag 7, M4 PAM -5, CHRM1 antagonist 8, CHRM1 PAM 6, CHRM1 agonist 28* and CHRM4 agonist 19.
O=C(Nc1ccc(Oc2ccccc2)cc1)C1CCN(c2c3c(nc4ncnn24)CCC3)CC1 was read as M4 antag 11, M4 PAM -17, CHRM1 antagonist 36*, CHRM1 PAM -16, CHRM1 agonist 1 and CHRM4 agonist 4.
`C=CC[C@H](CC(=O)N(CCO)Cc1ccccc1)C(=O)NC[C@H](OC(=O)[C@@H](CC=C)Cc1ccc(F)cc1)c1ccccc1` gave M4 antag 30*, M4 PAM -14, CHRM1 antagonist 43*, CHRM1 PAM -28, CHRM1 agonist -8 and CHRM4 agonist 21.
`CCCNC(=O)c1csc(Nc2cccc3ccccc23)n1` gave M4 antag -8, M4 PAM 2, CHRM1 antagonist -9, CHRM1 PAM 6, CHRM1 agonist -2 and CHRM4 agonist -1.
Cc1cccc(NCc2ccccc2O)c1 was read as M4 antag 6, M4 PAM 9, CHRM1 antagonist -5, CHRM1 PAM 7, CHRM1 agonist -4 and CHRM4 agonist 0.
CCN(CC)C(=O)c1oc2ccc(S(=O)(=O)N3CCCCCC3)cc2c1C was read as M4 antag 5, M4 PAM -6, CHRM1 antagonist 10, CHRM1 PAM -8, CHRM1 agonist -3 and CHRM4 agonist 11.
`Cc1ncoc1C(=O)Nc1cccc(Cl)c1C` gave M4 antag -1, M4 PAM 14, CHRM1 antagonist -1, CHRM1 PAM -4, CHRM1 agonist -4 and CHRM4 agonist 1.
Cc1sc2ncn(CC(=O)N3CCC(C(N)=O)CC3)c(=O)c2c1S(=O)(=O)N1CC(C)CC(C)C1 (stereo not given) was read as M4 antag -18, M4 PAM 15*, CHRM1 antagonist 1, CHRM1 PAM 2, CHRM1 agonist -4 and CHRM4 agonist 3.
COc1c(O)cc2c(c1O)C1OC(CO)C(O)C(O)C1OC2=O (stereo not given) was read as M4 antag -36, M4 PAM 7, CHRM1 antagonist -2, CHRM1 PAM -20, CHRM1 agonist 48* and CHRM4 agonist 7.
Screening Cc1cc(C)n(-c2ccc(NC(=O)C3CCN(Cc4ccccn4)CC3)cc2)n1 returned M4 antag 0, M4 PAM 22*, CHRM1 antagonist 0, CHRM1 PAM 14, CHRM1 agonist -1 and CHRM4 agonist 2.
Cc1cc(F)ccc1C(O)c1ncc(-c2ccccc2)[nH]1 (stereo not given) was read as M4 antag -13, M4 PAM 1, CHRM1 antagonist -12, CHRM1 PAM 5, CHRM1 agonist 0 and CHRM4 agonist 1.
`CC1CCC2(CC1)NC(=O)N(CC(=O)Nc1cccnc1Cl)C2=O` (stereo not given) gave M4 antag 3, M4 PAM 8, CHRM1 antagonist -6, CHRM1 PAM 6, CHRM1 agonist -2 and CHRM4 agonist 1.
`O=C(Nc1ccc(-c2nc3ccccc3[nH]2)cc1)C1CCCN(Cc2ccn[nH]2)C1` (stereo not given) gave M4 antag -2, M4 PAM 2, CHRM1 antagonist -13, CHRM1 PAM 12, CHRM1 agonist -6 and CHRM4 agonist 0.
`CCOC(=O)Cc1csc(NC(=O)c2cc(-c3ccncc3)nc3ccccc23)n1` gave M4 antag -1, M4 PAM -5, CHRM1 antagonist 36*, CHRM1 PAM -15, CHRM1 agonist -2 and CHRM4 agonist 25.
Screening CC(=O)N1CCN(c2ccc(NC(=S)NC(=O)COc3ccc(C(C)(C)C)cc3)cc2)CC1 returned M4 antag 17, M4 PAM -15, CHRM1 antagonist 26, CHRM1 PAM -9, CHRM1 agonist 0 and CHRM4 agonist 10.
`Cc1cc(C)c2sc(NC(=O)C3=COCCO3)nc2c1` gave M4 antag -9, M4 PAM 22*, CHRM1 antagonist -15, CHRM1 PAM -1, CHRM1 agonist -2 and CHRM4 agonist 3.
Screening O=C(NCCCN1CCCC1)c1ccc2c(Cl)c3c(nc2c1)CCCC3 returned M4 antag 11, M4 PAM -11, CHRM1 antagonist -2, CHRM1 PAM -10, CHRM1 agonist -10 and CHRM4 agonist 0.
